Screens from PubChem.
M4 PAM: potentiates acetylcholine response at human M4 receptor; P08173; CHO-K1 hM4/Gqi5, Fluo-8 calcium fluorescence, ACh EC20; 0% = ACh EC20, 100% = maximal ACh; activation, % at 3 µM; actives 0.4% (n = 360,000); AID 624126;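 active means activation above its plate's cutoff, the mean activation of sample wells plus 3 SD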
Target sequence (P08173 whole entry, looked up): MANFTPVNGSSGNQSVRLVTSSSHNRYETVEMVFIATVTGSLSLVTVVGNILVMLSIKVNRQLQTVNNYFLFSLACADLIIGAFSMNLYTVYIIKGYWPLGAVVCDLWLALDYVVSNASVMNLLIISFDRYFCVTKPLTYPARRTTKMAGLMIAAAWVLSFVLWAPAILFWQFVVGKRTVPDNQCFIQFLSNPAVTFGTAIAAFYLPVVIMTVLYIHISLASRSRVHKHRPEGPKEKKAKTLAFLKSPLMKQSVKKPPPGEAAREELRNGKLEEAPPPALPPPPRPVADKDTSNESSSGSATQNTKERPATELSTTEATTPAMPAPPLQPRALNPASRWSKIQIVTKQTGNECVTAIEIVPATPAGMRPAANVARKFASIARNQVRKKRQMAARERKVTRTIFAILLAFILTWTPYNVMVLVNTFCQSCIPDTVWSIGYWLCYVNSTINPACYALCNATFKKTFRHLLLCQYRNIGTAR
M1 antag: human CHRM1 antagonism; P11229; CHO-K1 hM1, Fluo-8 calcium fluorescence, ACh EC80 antagonist; inhibition, % at 3 µM; actives 1.3% (n = 360,000);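 active means percent inhibition above its own plate's cutoff, namely the mean of that plate's compound wells plus 3 SD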;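 further: peak over basal fluorescence ratio during 140 s after agonist addition; 0% = ACh EC80 plus DMSO and 100% = DMSO alone without agonist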
M4 ag: agonists of human muscarinic M4 receptor (CHRM4); P08173; CHO-K1 hM4/Gqi5, Fluo-8 calcium fluorescence; vehicle 0%, full acetylcholine response 100%; activation, % at 3 µM; actives 0.14% (n = 360,000);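 active means activation above the run mean over all test wells plus 3 SD, cut at about 32% in these data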;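 further: peak over basal fluorescence ratio per well then scaled between controls; 0% = DMSO wells and 100% = acetylcholine at EC100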
M1 PAM: human CHRM1 positive allosteric modulation; actives 0.088% (n = 360,000); activation, % at 3 µM; P11229; CHO-K1 hM1, Fluo-8 calcium fluorescence, ACh EC20; 0% = ACh EC20, 100% = maximal ACh; in the data active means activation above about 19%, passing the limit was not always enough
M1 ag: human M1 muscarinic receptor agonism. CHO-K1 hM1, Fluo-8 calcium fluorescence, agonist mode; 0% DMSO, 100% acetylcholine EC100. activation, % at 3 µM. actives 0.33% (n = 360,000);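 active means activation above the run's mean compound activation plus 3 SD, cut at about 16% in these data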;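 further: peak over basal fluorescence ratio within a 140 s kinetic read after compound addition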
M4 antag: CHRM4 antagonism in calcium assay; P08173; CHO-hM4 cells, ACh EC80, Fluo-8 calcium fluorescence; inhibition, % at 3 µM; actives 0.73% (n = 360,000); AID 624125;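 active means inhibition above its plate's cutoff, the mean inhibition of sample wells plus 3 SD, cut at about 27% in these data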;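 further: 0% = acetylcholine EC80 with DMSO and 100% = DMSO without agonist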
Starred values were filed as active, the others as inactive; . = no result shown. An excerpt weighted towards active compounds, which were near 2.2% of everything screened.

SMILES	M4 PAM	M1 antag	M4 ag	M1 PAM	M1 ag	M4 antag
Cc1cc(C(=O)COC(=O)c2n[nH]c(=O)c3ccccc23)c(C)n1C	-3	28*	-1	-12	-1	14
CCC(=O)Nc1ccc2c(c1)nc(CCN1CCN(c3ccccc3)CC1)n2C	-16	43*	0	-21	-9	4
Cc1ccc(-c2noc(Cn3cc(S(=O)(=O)N4CCCC4)ccc3=O)n2)cc1	3	14	2	-10	-4	2
C=CCNC(=O)C1CC1(c1cccc(C)c1)c1cccc(C)c1 (stereo not given)	0	0	-1	13	1	-12
COC(=O)CNC(=O)CN1C(=O)NC2(CCCc3ccccc32)C1=O (stereo not given)	-8	-1	3	2	-3	4
Nc1[nH]c2cc([N+](=O)[O-])ccc2c1-c1ccccn1	-20	27	54*	-14	16	21
CCOC(=O)NC(=O)CN1C(=O)NC2(CCc3ccccc32)C1=O (stereo not given)	13	-10	1	13	-4	-21
CN(CCO)c1cc(Sc2nc3ccccc3s2)c2nonc2c1[N+](=O)[O-]	-13	25	4	-11	-2	93*
CN(C)C=Nc1c(Br)cc(Br)c2nonc12	-1	14	12	-19	45*	4
CCCn1c(SCC(=O)Nc2ccccc2Cl)nc(O)cc1=O	-8	-13	28	13	1	-8
O=C(COC(=O)c1ccccc1SCC(=O)N1CCCC1)Nc1ccc(OC(F)F)cc1	-1	-7	15	3	-4	-29
CCCCn1nnnc1C(c1ccc(OC)cc1)N1CCN(C/C=C/c2ccccc2)CC1 (stereo not given)	-13	55*	1	-26	-7	21
O=C(CSc1nnc(Cn2c(=O)sc3ccccc32)n1-c1ccccc1)NCC1CCCO1 (stereo not given)	-1	0	0	-7	-5	-1
COc1ccc(C(=O)c2ccccc2)c(OCC(=O)N(C)C)c1	23*	-1	2	9	-9	-14
COc1cccc(C(c2nnnn2C(C)(C)C)N2CCN(C/C=C/c3ccccc3)CC2)c1OC (stereo not given)	-10	42*	1	-30	-11	10
CCOC(=O)C1CCCN(C(=S)NC2CCCCC2)C1 (stereo not given)	2	2	4	-8	39*	2
CN(C)CCCCOc1ccccc1-c1ccccc1	-12	18*	4	-20	-6	23
CN(CCOc1ccc(Cl)cc1)C(=O)c1cc(-c2ccco2)nc2ccccc12	-10	38*	22	-11	-1	19
CCCS(=O)(=O)n1nc(-c2ccc(C)cc2)cc1N	-3	-6	-1	5	-6	-5
CC(C)N(CC#CC(O)(c1ccccc1)c1ccccc1)CCO	-18	84*	1	-25	-8	42*
COc1cc(/C=N/NC(=O)CCN2CCN(C(c3ccccc3)c3ccccc3)CC2)ccc1O	-14	28*	2	-28	-11	16
COc1ccccc1NS(=O)(=O)c1ccc(C)c(C(=O)N2CCCC2)c1	20	-18	0	26*	2	-3
S=C(Nc1ccc(Cl)cc1)NC1CCCCC1	-25	1	8	-5	0	1
CCc1c(-c2ccc(Br)cc2)ncn1Cc1cccc(-c2ccccc2)c1	-17	.	3	.	.	50*
O=C(O)CC(NS(=O)(=O)c1ccc2c(c1)OCCO2)c1ccccc1[N+](=O)[O-] (stereo not given)	4	-1	0	7	-1	2
SMILES	M4 PAM	M1 antag	M4 ag	M1 PAM	M1 ag	M4 antag
CC1=NOC(=O)/C1=C/c1ccc(-c2ccc(Cl)cc2)o1	-2	21	9	-1	4	34*
O=C(NCc1ccccn1)c1ccc(OC2CCN(Cc3ccc(F)cc3F)CC2)cc1	-13	23	6	-17	-4	9
CCOC(=O)c1cc(C)n(-c2c(C)n(C)n(-c3ccccc3)c2=O)c1C	-7	34*	0	-14	-5	3
COc1ccc(-c2n[nH]c3c2CN(C(=O)c2ccc(OC)c(OC)c2)CC3)cc1	-1	-11	8	5	-2	2
Nc1ccc(-c2cnc3ccccc3n2)cc1	-7	7	0	-1	-5	4
C[N+]1(CC2COC3(CCCCC3)O2)CCCCC1 (stereo not given)	-6	3	0	-1	-6	-3
CSc1nc(C)c(C(=O)C[n+]2ccccc2)cc1C#N	-2	28*	0	-14	-7	-3
CCOC(=O)C1CCN(CCC(=O)Nc2ccc(Cl)cc2)CC1	0	8	3	-5	-4	10
Cc1ccc(Cl)cc1NC(=S)NCCCSC1CCCCC1	-18	37*	6	-15	-4	10
CC(C)c1ccc(NC(=O)CSc2nc(=O)[nH]c3c2CCCC3)cc1	28*	-16	1	11	-1	-8
COC(=O)c1[nH]c(=O)c2ccccc2c1OCc1ccccc1	-2	-7	1	9	-3	-1
Cc1ccc(N(CCC(=O)O)S(=O)(=O)c2ccc(C)cc2)cc1	6	-1	1	1	-8	2
Cc1c(C2(O)CCCCC2)[nH]c2cnccc12	6	-8	2	9	-8	-12
Cc1ccc(C(=O)c2c3ccccc3[n+]([O-])n2[C@@H](C)C(N)=O)cc1	5	3	1	4	-9	8
COc1ccc(CCNc2oc(COc3ccc(Br)cc3)nc2C#N)cc1OC	-15	36*	22	-24	-4	12
CNc1ccc(Br)cc(C(=O)/C=C/c2cc(OC)ccc2OC)c1=O	11	-2	4	11	0	13
C=CCn1c(SCC(=O)NC2CCCC2)nc2c([nH]c3ccccc32)c1=O	0	-14	0	9	-3	-4
Oc1ccc(N=Nc2ccc3c(c2)OCCO3)c2ncccc12	-33	32*	37*	-12	12	30*
COc1ccc(/C=N/NC(=O)c2ccco2)cc1Cn1nc(C)c([N+](=O)[O-])c1C	3	-5	5	0	-4	-17
